# Assay results as given in PubChem BioAssay (EPA / NIEHS).
# Several values for one entry are separate records, joined by “and”; a condition that tells them apart may be missing. Equal values may be shown once. Some compounds were tested as several samples or in several runs, with calls that do not always agree. Activity calls are given as the source filed them. Rule for the calls: active = hit-call score of the fitted dose curve at least 0.9, where 1 is the maximum; inactive = score below 0.9.
# Legend:
# Conditions in all cases: mRNA level, 48 h; actives raise or lower the signal
# [1] = read-out: Signal transducer and activator of transcription 3 (Homo sapiens) (UniProt P40763); assay: LTEA_HepaRG_STAT3: Life Technologies and Expression Analysis (LTEA) Assay for Signal transducer and activator of transcription (STAT3) using HepaRG (AID 2283529)
# Summary of the method: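 HepaRG, 48 h exposure, 8-pt half-log series (top 100 uM), 0.5% DMSO vehicle, duplicates. Readout: STAT3 transcript by Fluidigm qRT-PCR, housekeeping-normalized; bidirectional fit vs DMSO baseline.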
# [2] = read-out: solute carrier (SLCO1B1), SLCO1B1 (gene 10599); assay: LTEA_HepaRG_SLCO1B1: Life Technologies and Expression Analysis (LTEA) Assay for solute carrier (SLCO1B1) using HepaRG (AID 2283530)
# Summary of the method: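 Human HepaRG cultures treated for 48 h with an eight-concentration half-log series topping at 100 uM; SLCO1B1 measured by qRT-PCR and fitted bidirectionally relative to DMSO.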
# [3] = read-out: sulfotransferase 2A1 (SULT2A1), SULT2A1 (gene 6822); assay: LTEA_HepaRG_SULT2A1: Life Technologies and Expression Analysis (LTEA) Assay for sulfotransferase 2A1 (SULT2A1) using HepaRG (AID 2283531)
# Summary of the method: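 Gene-expression endpoint in a human liver cell line: SULT2A1 mRNA change after 48 h chemical treatment, curves fitted in both directions relative to 0.5% DMSO vehicle. Concentrations spanned eight half-log steps from 100 uM.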
# [4] = read-out: Transforming Growth Factor (TGFA), TGFA (gene 7039); assay: LTEA_HepaRG_TGFA: Life Technologies and Expression Analysis (LTEA) Assay for Transforming Growth Factor (TGFA) using HepaRG (AID 2283532)
# Summary of the method: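 qRT-PCR read-out of TGFA transcript, normalized to three housekeeping genes, fitted bidirectionally against 0.5% DMSO baseline. Human HepaRG cultures received chemicals for 48 h at eight half-log concentrations, top 100 uM.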
# [5] = read-out: Transforming Growth Factor (TGFB1), TGFB1 (gene 7040); assay: LTEA_HepaRG_TGFB1: Life Technologies and Expression Analysis (LTEA) Assay for Transforming Growth Factor (TGFB1) Transporter using HepaRG (AID 2283533)
# Summary of the method: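 Eight-point concentration-response (max 100 uM, half-log) in HepaRG under serum-free induction conditions, 48 h. TGFB1 mRNA by qRT-PCR, housekeeping-normalized.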
# TIMP1, TIMP1 (gene 7076) = assay: LTEA_HepaRG_TIMP1: Life Technologies and Expression Analysis (LTEA) Assay for TIMP1 using HepaRG (AID 2283534)
# Summary of the method: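 TIMP1 induction or repression in HepaRG cells after 48 h chemical exposure (eight concentrations, highest 100 uM), assessed by normalized qRT-PCR with bidirectional fitting to DMSO controls.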
# [6] = read-out: Tumor necrosis factor receptor 1 (TNFRSF1A), TNFRSF1A (gene 7132); assay: LTEA_HepaRG_TNFRSF1A: Life Technologies and Expression Analysis (LTEA) Assay for Tumor necrosis factor receptor 1 (TNFRSF1A) using HepaRG (AID 2283535)
# Summary of the method: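 Assay uses 48 h chemical treatment of differentiated HepaRG monolayers, tested in duplicate at eight concentrations from 100 uM downward in 0.5% DMSO. mRNA is normalized to ACTB, GAPDH and POLR2A, with induction or suppression fitted relative to vehicle.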
# [7] = read-out: Thyroid Hormone Responsive (THRSP), THRSP (gene 7069); assay: LTEA_HepaRG_THRSP: Life Technologies and Expression Analysis (LTEA) Assay for Thyroid Hormone Responsive (THRSP) using HepaRG (AID 2283536)
# Summary of the method: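 qRT-PCR read-out (Fluidigm TaqMan), housekeeping-normalized (ACTB/GAPDH/POLR2A). HepaRG, 48 h chemical exposure, 8-pt half-log series from 100 uM in 0.5% DMSO, duplicates. Bidirectional curve fit vs 0.5% DMSO baseline.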
# [8] = read-out: Cellular tumor antigen p53 (Homo sapiens) (UniProt P04637); assay: LTEA_HepaRG_TP53: Life Technologies and Expression Analysis (LTEA) Assay for Tumor Protein P53 (TP53) using HepaRG (AID 2283537)
# Summary of the method: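 Read-out is TP53 transcript level by microfluidic qRT-PCR, normalised to three housekeeping genes and fitted bidirectionally against DMSO. Human HepaRG cells received compounds for 48 h, highest concentration 100 uM.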
# [9] = read-out: UDP glucuronosyltransferase (UGT1A1), UGT1A1 (gene 54658); assay: LTEA_HepaRG_UGT1A1: Life Technologies and Expression Analysis (LTEA) Assay for UDP glucuronosyltransferase (UGT1A1) using HepaRG (AID 2283538)
# Summary of the method: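 HepaRG, 48 h chemical exposure (top 100 uM, half-log 8-pt, 0.5% DMSO vehicle), duplicate wells; qRT-PCR (TaqMan, Fluidigm array) for UGT1A1 mRNA, housekeeping-normalized; bidirectional curve fit vs DMSO baseline.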
# Cellular tumor antigen p53 (Homo sapiens), sequence (P04637 whole entry, looked up): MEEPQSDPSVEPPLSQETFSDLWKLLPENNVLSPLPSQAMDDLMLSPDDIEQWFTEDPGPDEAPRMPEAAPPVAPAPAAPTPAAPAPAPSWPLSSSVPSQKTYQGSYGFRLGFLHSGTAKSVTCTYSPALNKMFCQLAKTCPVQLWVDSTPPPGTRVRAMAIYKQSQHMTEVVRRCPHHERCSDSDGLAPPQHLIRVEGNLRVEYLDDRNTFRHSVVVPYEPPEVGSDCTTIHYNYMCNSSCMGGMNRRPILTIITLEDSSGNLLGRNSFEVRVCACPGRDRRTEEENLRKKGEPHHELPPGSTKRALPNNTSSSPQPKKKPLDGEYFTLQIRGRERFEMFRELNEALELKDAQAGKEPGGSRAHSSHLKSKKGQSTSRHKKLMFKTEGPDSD
# Signal transducer and activator of transcription 3 (Homo sapiens), sequence (P40763 whole entry, looked up): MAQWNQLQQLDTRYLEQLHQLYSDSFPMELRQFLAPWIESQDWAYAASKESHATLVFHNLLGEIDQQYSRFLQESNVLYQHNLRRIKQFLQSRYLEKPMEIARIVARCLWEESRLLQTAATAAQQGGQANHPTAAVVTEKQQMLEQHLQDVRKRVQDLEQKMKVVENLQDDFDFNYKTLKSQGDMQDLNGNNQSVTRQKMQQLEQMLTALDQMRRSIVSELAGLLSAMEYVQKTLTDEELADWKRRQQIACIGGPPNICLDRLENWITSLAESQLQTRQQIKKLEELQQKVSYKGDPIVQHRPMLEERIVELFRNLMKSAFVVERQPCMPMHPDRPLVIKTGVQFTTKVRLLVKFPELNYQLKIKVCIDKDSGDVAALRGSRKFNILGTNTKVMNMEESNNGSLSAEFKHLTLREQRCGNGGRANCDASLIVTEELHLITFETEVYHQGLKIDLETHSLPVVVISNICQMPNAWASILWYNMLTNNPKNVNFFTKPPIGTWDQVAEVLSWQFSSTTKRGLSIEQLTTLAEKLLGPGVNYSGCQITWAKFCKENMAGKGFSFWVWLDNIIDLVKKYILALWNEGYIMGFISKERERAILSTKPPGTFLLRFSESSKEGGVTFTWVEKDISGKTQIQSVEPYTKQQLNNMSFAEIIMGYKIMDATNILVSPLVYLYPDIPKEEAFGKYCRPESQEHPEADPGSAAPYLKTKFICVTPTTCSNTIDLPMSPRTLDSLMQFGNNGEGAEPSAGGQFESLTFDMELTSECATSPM
smiles,measurement,setting,value
CC(Oc1ccc(Cl)cc1Cl)C(=O)O (configuration not stated),outcome,[1],inactive
same,outcome,[2],inactive
same,outcome,[3],inactive
same,outcome,[4],inactive
same,outcome,[5],inactive
same,outcome,"TIMP1, TIMP1 (gene 7076)",inactive
same,outcome,[6],inactive
same,outcome,[7],inactive
same,outcome,[8],inactive
same,outcome,[9],inactive
N#Cc1cc(Br)c(O)c(Br)c1,AC50,[1],3.27 µM (active)
same,AC50,[2],17.8 µM (active)
same,AC50,[3],25.7 µM (active)
same,outcome,[4],inactive
same,AC50,[5],14.2 µM (active)
same,AC50,[6],16.9 µM (active)
same,AC50,[7],22.6 µM (active)
same,AC50,[8],10.4 µM (active)
same,AC50,[9],17 µM (active)
C=CCC1=C(C)C(OC(=O)C2C(C=C(C)C)C2(C)C)CC1=O (configuration not stated),AC50,[2],87.3 µM (active) and 50 µM (active)
same,outcome,[2],inactive
same,AC50,[3],86.7 µM (active)
same,outcome,[3],inactive
same,outcome,[4],inactive
same,outcome,[5],inactive
same,outcome,[6],inactive
same,outcome,[7],inactive
same,outcome,[8],inactive
same,outcome,[9],inactive
Oc1ccccc1-c1ccccc1,outcome,[2],inactive
same,outcome,[3],inactive
same,outcome,[4],inactive
same,outcome,[5],inactive
same,outcome,"TIMP1, TIMP1 (gene 7076)",inactive
same,outcome,[6],inactive
same,outcome,[7],inactive
same,outcome,[8],inactive
same,outcome,[9],inactive
CNC(=S)S,outcome,[2],inactive
same,outcome,[3],inactive
same,outcome,[4],inactive
same,outcome,[5],inactive
same,outcome,"TIMP1, TIMP1 (gene 7076)",inactive
same,outcome,[6],inactive
same,outcome,[7],inactive
same,outcome,[8],inactive
same,outcome,[9],inactive
CCCN(CCC)c1c([N+](=O)[O-])cc(S(N)(=O)=O)cc1[N+](=O)[O-],outcome,[2],inactive
same,AC50,[3],92.1 µM (active) and 76.9 µM (active) and 81 µM (active)
same,outcome,[4],inactive
same,AC50,[5],93.9 µM (active)
same,outcome,[5],inactive
same,AC50,"TIMP1, TIMP1 (gene 7076)",93.9 µM (active)
same,outcome,"TIMP1, TIMP1 (gene 7076)",inactive
same,AC50,[6],82.1 µM (active)
same,outcome,[6],inactive
same,outcome,[7],inactive
same,AC50,[9],7.17 µM (active) and 86.5 µM (active) and 89.5 µM (active)
CON(C)C(=O)Nc1ccc(Cl)c(Cl)c1,outcome,[2],inactive
same,outcome,[3],inactive
same,outcome,[4],inactive
same,outcome,[5],inactive
same,outcome,"TIMP1, TIMP1 (gene 7076)",inactive
same,outcome,[6],inactive
same,AC50,[7],11.4 µM (active)
same,AC50,[8],69.8 µM (active)
same,AC50,[9],32.5 µM (active)
Cc1c(F)c(F)c(COC(=O)C2C(/C=C(\Cl)C(F)(F)F)C2(C)C)c(F)c1F (configuration not stated),outcome,[2],inactive
same,outcome,[3],inactive
same,outcome,[4],inactive
same,outcome,[5],inactive
same,outcome,"TIMP1, TIMP1 (gene 7076)",inactive
same,outcome,[6],inactive
same,outcome,[7],inactive
same,outcome,[8],inactive
same,outcome,[9],inactive
CCNc1nc(Cl)nc(NC(C)C)n1,outcome,[1],inactive
same,outcome,[2],inactive
same,outcome,[3],inactive
same,outcome,[4],inactive
same,outcome,[5],inactive
same,outcome,[6],inactive
same,outcome,[7],inactive
same,outcome,[8],inactive
same,AC50,[9],18.1 µM (active)
N#CC(CCc1ccc(Cl)cc1)(Cn1cncn1)c1ccccc1 (configuration not stated),outcome,[1],inactive
same,AC50,[2],83.6 µM (active)
same,AC50,[3],77.2 µM (active)
same,AC50,[4],77 µM (active)
same,AC50,[5],66.7 µM (active)
same,outcome,[6],inactive
same,AC50,[7],90.7 µM (active)
same,AC50,[8],75.5 µM (active)
same,AC50,[9],74.9 µM (active)
CO/C=C(/C(=O)OC)c1ccccc1Oc1cc(Oc2ccccc2C#N)ncn1,AC50,[2],76.2 µM (active) and 72.9 µM (active) and 75.6 µM (active)
same,AC50,[3],80.9 µM (active) and 81.2 µM (active) and 94.4 µM (active)
same,AC50,[4],84.4 µM (active) and 81.8 µM (active) and 84.8 µM (active)
same,outcome,[5],inactive
same,outcome,"TIMP1, TIMP1 (gene 7076)",inactive
same,outcome,[6],inactive
same,AC50,[7],93.2 µM (active) and 80.5 µM (active)
same,outcome,[7],inactive
same,AC50,[8],84.8 µM (active) and 83.1 µM (active) and 83 µM (active)
same,AC50,[9],88.7 µM (active) and 87.6 µM (active) and 83.3 µM (active)
COC(=O)c1ccccc1C(=O)OC,outcome,[1],inactive
same,outcome,[2],inactive
same,outcome,[3],inactive
same,outcome,[4],inactive
same,outcome,[5],inactive
same,outcome,[6],inactive
same,outcome,[7],inactive
same,outcome,[8],inactive
same,outcome,[9],inactive
CCOc1cc(Oc2ccc(C(F)(F)F)cc2Cl)ccc1[N+](=O)[O-],AC50,[2],20.6 µM (active)
same,AC50,[3],35.3 µM (active)
same,AC50,[4],15.3 µM (active)
same,AC50,[5],19 µM (active)
same,outcome,[6],inactive
same,AC50,[7],21.7 µM (active)
same,AC50,[8],14 µM (active)
same,AC50,[9],5.1 µM (active)
CC(C)Oc1cc(-n2nc(C(C)(C)C)oc2=O)c(Cl)cc1Cl,outcome,[1],inactive
same,outcome,[2],inactive
same,AC50,[3],80.9 µM (active)
same,outcome,[4],inactive
same,outcome,[5],inactive
same,outcome,[6],inactive
same,AC50,[7],11.8 µM (active)
same,AC50,[8],86.3 µM (active)
same,AC50,[9],1.41 µM (active)
C=CCC1=C(C)[C@@H](OC(=O)[C@@H]2[C@@H](C=C(C)C)C2(C)C)CC1=O,outcome,[2],inactive
same,outcome,[3],inactive
same,outcome,[4],inactive
same,outcome,[5],inactive
same,outcome,"TIMP1, TIMP1 (gene 7076)",inactive
same,outcome,[6],inactive
same,outcome,[7],inactive
same,outcome,[8],inactive
same,outcome,[9],inactive
COc1cnc(OC)n2nc(NS(=O)(=O)c3c(OCC(F)F)cccc3C(F)(F)F)nc12,outcome,[2],inactive
same,outcome,[3],inactive
same,outcome,[4],inactive
same,outcome,[5],inactive
same,outcome,[6],inactive
same,AC50,[7],50 µM (active)
same,outcome,[8],inactive
same,AC50,[9],19 µM (active)
CN(C)C(=S)SSC(=S)N(C)C,outcome,[2],inactive
same,outcome,[3],inactive
same,outcome,[4],inactive
same,outcome,[5],inactive
same,outcome,"TIMP1, TIMP1 (gene 7076)",inactive
same,outcome,[6],inactive
same,outcome,[7],inactive
same,outcome,[8],inactive
same,outcome,[9],inactive
O=C(O)c1nc(Cl)ccc1Cl,outcome,[1],inactive
same,outcome,[2],inactive
same,outcome,[3],inactive
same,outcome,[4],inactive
same,outcome,[5],inactive
same,outcome,[6],inactive
same,outcome,[7],inactive
same,outcome,[8],inactive
same,outcome,[9],inactive
CCc1nn(C)c(C(=O)NCc2ccc(C(C)(C)C)cc2)c1Cl,outcome,[1],inactive
same,AC50,[2],31.3 µM (active)
same,AC50,[3],26.8 µM (active)
same,AC50,[4],16.4 µM (active)
same,AC50,[5],50 µM (active)
same,AC50,[6],27.4 µM (active)
same,AC50,[7],1.06 µM (active)
same,AC50,[8],12.1 µM (active)
same,AC50,[9],27.8 µM (active)
Cc1cc(Cl)ccc1OCC(=O)O,outcome,[2],inactive
same,AC50,[3],85.8 µM (active)
same,outcome,[4],inactive
same,outcome,[5],inactive
same,outcome,"TIMP1, TIMP1 (gene 7076)",inactive
same,outcome,[6],inactive
same,outcome,[7],inactive
same,outcome,[8],inactive
same,outcome,[9],inactive
CCCCOC(=O)c1ccccc1C(=O)OCCCC,outcome,[2],inactive
same,outcome,[3],inactive
same,outcome,[4],inactive
same,outcome,[5],inactive
same,outcome,[6],inactive
same,outcome,[7],inactive
same,outcome,[8],inactive
same,outcome,[9],inactive
CCOC(=O)C(Cl)Cc1cc(-n2nc(C)n(C(F)F)c2=O)c(F)cc1Cl (configuration not stated),outcome,[2],inactive
same,outcome,[3],inactive
same,outcome,[4],inactive
same,outcome,[5],inactive
same,outcome,"TIMP1, TIMP1 (gene 7076)",inactive
same,outcome,[6],inactive
same,outcome,[7],inactive
same,outcome,[8],inactive
same,AC50,[9],38.2 µM (active)
CCCCNC(=O)OCC#CI,outcome,[1],inactive
same,AC50,[2],50 µM (active)
same,AC50,[3],50 µM (active)
same,outcome,[4],inactive
same,outcome,[5],inactive
same,outcome,[6],inactive
same,AC50,[7],50 µM (active)
same,outcome,[8],inactive
same,AC50,[9],24.9 µM (active)
CCON=C(CC)C1=C(O)CC(c2c(C)cc(C)cc2C)CC1=O (configuration not stated),outcome,[2],inactive
same,outcome,[3],inactive
same,outcome,[4],inactive
same,outcome,[5],inactive
same,outcome,[6],inactive
same,AC50,[7],50 µM (active)
same,outcome,[8],inactive
same,AC50,[9],27.9 µM (active)
